Results reported in PubChem BioAssay AID493084 (National Center for Advancing Translational Sciences (NCATS), 2011).
Screen size: about 360,000 compounds; about 650 (0.18%) were called active. Many of the other results were omitted from the sample, so actives are more common in it than they were. A number with no mark means an inactive call. Rule as the data show it: active = activation above about 30%; inactive = the rest.

biological target: Thyrotropin-releasing hormone receptor (Homo sapiens) (UniProt P34981); assay: qHTS for Small Molecule Agonists and Allosteric Enhancers of Human TRH Receptor: Primary Screen for Agonists.; also: 0% is about no effect; details: TRHR cells, calcium flux fluo-8, FDSS agonist mode; at 2 µM; hits give high values
Description: NIH Chemical Genomics Center [NCGC] NIH Molecular Libraries Probe Centers Network [MLPCN] MLPCN Grant: MH089816-01 Assay Submitter (PI): Marvin Gershengorn This project aims to identify small drug-like molecules that activate (agonists) the thyrotropin releasing hormone (TRH) receptor (TRHR) or enhance its TRH-stimulated activity (allosteric enhancers). TRHR, a drug-accessible cell surface receptor expressed in specific brain regions, and its ligand TRH have been implicated in several central nervous system disorders, including depression and anxiety. Small molecule TRHR agonists or allosteric enhancers that are metabolically stable and able to cross the blood-brain barrier might serve as probes to elucidate the roles of brain TRH receptors in animal models, and might be valuable as lead compounds for the development of drugs to treat patients with central nervous system disorders. Upon TRHR-Gq activation in TRHR cells, intracellular calcium is released from stores in the endoplasmic reticulum. […] This primary screen measures compound-induced activation of calcium release.
For the HTS assay freshly prepared cells are plated at a density of 2000/well in 3 ul of complete DMEM medium containing 10% serum in 1536-well plates and cultured over night at 37 C in a humidified incubator with 5% CO2. The next day, 2 ul of a no wash calcium dye (ABD Bioquest) was added to the cells and plates were incubated at room temperature for 1 hour. For the assay, assay plates were loaded into the FDSS kinetic plate reader. A 10 cycle (1 second/cycle) baseline measurement is taken and then the FDSS online 1536 pintool delivers 23 nl of compound library (as well as TRH controls) to the plate. The plate is measured for kinetically at 1 cycle/sec for 180 seconds and is considered to be the agonist portion of the assay (eg, compounds which activate a positive calcium response during this portion are flagged as potential agonists). Following the 180 second read, 1 ul of either an EC20 (positive modulation assay) is delivered by an onboard pipette head. Measurements are taken kinetically for an additional 180 seconds. TRHR FDSS Screening Protocol 1. Reagent, 3 uL 2000 cells/well 1536 TC treated Black plate in media containing 10% FCS 2. Time, 18 hours, 33.5C 5% CO2 (cells grown at 37C) 3. Reagent, 2 uL ABD fluo-8 Ca dye 4. Time, 30 min-1.5hrs hours, Room temp (6 plates/batch) 5. Detector, EX 480/EM 530C, FDSS 10 cycles baseline (1sec/cycle) 6. Compound, 23 nL of stock solution from library 7. Detector, EX 480/EM 530C, FDSS […] (1sec/cycle) Agonist mode 8. Compound, 1 ul EC20 of TRH made up in HEPES HBSS, 10 nM final 9. Detector, EX 480/EM 530C, FDSS 100 cycles (1sec/cycle) Potentiator mode

Chain of Thyrotropin-releasing hormone receptor (Homo sapiens) (P34981 whole entry, looked up): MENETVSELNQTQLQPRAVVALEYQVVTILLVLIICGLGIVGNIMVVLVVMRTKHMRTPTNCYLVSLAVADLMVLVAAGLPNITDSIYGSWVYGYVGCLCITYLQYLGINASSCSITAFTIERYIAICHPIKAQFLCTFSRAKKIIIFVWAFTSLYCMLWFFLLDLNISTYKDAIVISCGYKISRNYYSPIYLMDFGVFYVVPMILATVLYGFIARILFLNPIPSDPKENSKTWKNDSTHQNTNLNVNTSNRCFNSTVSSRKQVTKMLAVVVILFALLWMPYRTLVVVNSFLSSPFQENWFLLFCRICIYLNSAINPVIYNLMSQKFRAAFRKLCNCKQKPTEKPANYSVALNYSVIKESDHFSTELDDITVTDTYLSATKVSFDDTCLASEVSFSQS

SMILES	activation
O=C(Cn1cnc2c(oc3ccccc32)c1=O)Nc1ccc(OC(F)(F)F)cc1	0.788%
N#CN1CCC(NS(=O)(=O)c2cccc(F)c2)C1 (centres undefined)	0.751%
Nc1ccc2nc3c(=O)[nH]c(=S)[nH]c3nc2c1	35.9% (active)
Cc1ccc(C)c(N2CCN(C(=O)Cc3c(C(=O)O)c(C)cn3C)CC2)c1	-0.0012%
CCCN(CCC)c1nc2c(C)cccn2c(=O)c1/C=C1/SC(=S)N(Cc2ccco2)C1=O	12%
Oc1c(C(c2ccc(F)cc2)N2CCN(Cc3ccccc3)CC2)sc2nc(-c3ccco3)nn12 (centres undefined)	-0.524%
CC(=O)Nc1ccc(NC(=O)[C@@H](NC(=O)c2cccc(C)c2)C(C)C)cc1	0.205%
C=CCSc1nnc(N2C(=O)C(O)=C(C(=O)c3ccco3)C2c2ccc(F)cc2)s1 (centres undefined)	48.4% (active)
CCC(=O)Nc1ccc(C)cc1-c1nc2ccccc2n(Cc2ccccc2)c1=O	0.131%
Cc1ccc2nc(/C(C#N)=C/c3ccccc3F)[nH]c2c1	1.62%
CCN1/C(=C\c2ccc3ccccc3[n+]2CC)Sc2cc(C)ccc21	34.6% (active)
O=S(=O)(c1ccc2c(c1)OCCO2)N1CCN(S(=O)(=O)c2cc(F)ccc2F)CC1	-0.372%
O=C(O)CCC(=O)Nc1ccc(N2CCOCC2)cc1	0.0804%
CCCCCCc1cc2cc(-c3nnc(-c4ccccc4)o3)c(=O)oc2cc1O	185% (active)
O=C1CCN(Cc2ccc([N+](=O)[O-])cc2)CCN1[C@H](CO)Cc1ccccc1	1.11%
COC(=O)c1ccccc1NC(=O)c1cc(-c2ccccc2O)no1	-0.321%
CCOC(=O)CC1C(=O)NCCN1c1nc2c(C)cccn2c(=O)c1/C=C1\SC(=S)N(C(C)CC)C1=O (centres undefined)	52.4% (active)
CCOC(=O)C1CCN(c2nc3c(S(=O)(=O)c4ccc(CC)cc4)nnn3c3ccc(Cl)cc23)CC1	0.759%
CCN(CC)c1ccc2oc(=O)c(C)nc2c1	100% (active)
CCOC(=O)c1cc2cc(C)ccc2[nH]1	0.835%
COc1ccc(CCNC(=O)Cn2c(=O)n(-c3ccccc3)c(=O)c3c(C)c(C)sc32)cc1OC	-1.42%

SMILES	activation
O=C(/C=C(O)/C=C/c1ccc(O)cc1)/C=C/c1ccc(O)cc1	150% (active)
CCc1ccccc1NC(=O)/C(=C/c1ccccc1)c1ccccc1	56.2% (active)
CC(NC(=O)CCc1cn(Cc2ccccc2Cl)c2ccccc12)c1ccccc1 (centres undefined)	0.58%
O=C(NCc1ccc(Cl)cc1)c1ccc2c(c1)nnn2C1CCCC1	-0.129%
COc1ccc(-n2ccn(CC(=O)Nc3ccc(C)c(C)c3)c(=O)c2=O)cc1OC	0.851%
CCC(CC)c1nn2cc(-c3ccccc3)nc2s1	6.57%
COc1cc2ccccc2cc1C(=O)Nc1cccc(-c2nc3ccccc3o2)c1	0.963%
CCOC(=O)c1c(C)oc2ccc(N(C(=O)c3ccncc3)S(=O)(=O)c3ccc(CC)cc3)cc12	0.327%
COc1ccccc1CNC(=O)NCc1noc2ccc(C)cc12	-0.0554%
CCOC(=O)CNC(=O)c1cc2c(=O)n3cccc(C)c3nc2s1	-0.701%
COc1cccc(C(=O)NC(=O)Nc2nc(C)cc(C(F)(F)F)n2)c1	1.04%
Cc1c(Cl)cccc1NC(=O)N1CCN(C(=O)c2nsc3ccccc23)CC1	-1.09%
O=S(=O)(c1ccc(Br)cc1)c1nnn2c1nc(NC1CCCCCC1)c1sccc12	-0.704%
CCOc1ccc(NC(=O)c2cnn(-c3ccccc3)c2-n2cccc2)cc1	-2.32%
CCCN(CCC)C(=O)C1CCCN(c2ncnc3c2nc2n3CCCCC2)C1 (centres undefined)	-0.956%
COc1ccc(-c2nc(Cn3c(=O)cc(C)c4c(C)nn(-c5ccccc5)c43)c(C)o2)cc1OC	-0.897%
Cc1ccc(S(=O)(=O)N2CCCc3cc(NS(=O)(=O)c4cc(C)ccc4C)ccc32)cc1	-0.123%
Cc1nn(C(C)C(=O)NCCc2ccccc2)c(=O)c2c1sc1ccccc12 (centres undefined)	-0.291%
CCOc1cc(/C=C(/C#N)c2ccc(Cl)cc2)cc(Cl)c1OCC(=O)O	-0.184%
CN(c1ccccc1)c1ccc(/C=c2\s/c(=C(/C#N)C(=O)C(C)(C)C)n(Cc3ccco3)c2=O)cc1	40.8% (active)
CCOc1cc(/C=C(\C#N)C(=O)Nc2ccccc2C)ccc1OCc1cc(=O)n2nc(CC)sc2n1	-1.33%

SMILES	activation
NC(=O)c1ccc(NC(=O)COC(=O)C(Cc2ccccc2)NC(=O)c2ccccc2)cc1 (centres undefined)	-0.12%
Cc1ccc(C2c3[nH]c4ccccc4c3CCN2C(=O)c2cccc(C)c2)cc1 (centres undefined)	0.132%
CCC(=O)N1c2ccccc2CC1C(=O)N1CCN(c2cccc(OC)c2)CC1 (centres undefined)	-0.304%
CCOc1ccc(C2C(=O)N(C3CCCCC3)CC(=O)N2CCC2=CCCCC2)cc1OC (centres undefined)	0.439%
Cn1c(=O)c2c(nc(SCC(=O)Nc3ccc(F)cc3)n2Cc2ccccc2)n(C)c1=O	-1.27%
Cc1ccc(C2C3=C(Nc4[nH]n(-c5ccccc5)c(=O)c42)c2ccccc2C3=O)cc1 (centres undefined)	-0.291%
CC1CCCN(c2cc3c(cc2F)c(=O)c(S(=O)(=O)c2cccc(Cl)c2)cn3Cc2ccccc2)C1 (centres undefined)	0.542%
O=C1NC(=O)C2C1C(c1ccc([N+](=O)[O-])cc1)=NN2Cc1ccccc1 (centres undefined)	34% (active)
CCC(C)Nc1oc(-c2ccc(COc3ccc(Cl)cc3)o2)nc1C#N (centres undefined)	0.327%
CCCNC(=O)c1ccc2c(c1)ncn2-c1ccc(C)cc1C	-0.34%
CCc1ccc(S(=O)(=O)n2ccnc2)cc1	0.631%
O=C(/C=C/c1ccc(N2CCOCC2)cc1)c1ccccc1	42.4% (active)
Cc1cc2c(s1)c1cnn(Cc3cc(F)c(Cl)cc3Cl)c(=O)c1n2C	0.185%
COc1ccc(CNC(=O)Cn2nnc(-c3ccccc3F)n2)cc1	-0.359%
O=C(Nc1ccc(O)c(-c2nc3ccccc3o2)c1)c1ccc(-c2cccc(Cl)c2)o1	0.235%
CCOc1ccc2nc(N3CCC(C(=O)Nc4cc(C)ccc4C)CC3)sc2c1	-0.106%
O=C(NCCCO)C(=O)Nc1c2c(nn1-c1ccc(F)cc1)CSC2	-1.01%
Cc1ccc(C)c(Cn2c(=O)n(CCC(=O)NCc3ccc4c(c3)OCO4)c(=O)c3sccc32)c1	-0.659%
O=C(CCCCCn1c(=O)[nH]c2ccccc2c1=O)NCCc1c[nH]c2ccccc12	-0.335%
CC1=C(c2ccc(F)cc2)S(=O)(=O)N=C1N1CCC(C(=O)NCCc2ccccc2C)CC1	0.06%
COc1ccc(CNC(=O)c2cc3c(-c4ccccc4F)nn(C)c3s2)c(OC)c1	-0.894%

SMILES	activation
COc1cc(C(=S)NCc2ccccc2)cc(Br)c1O	-0.891%
Cc1nn(-c2ccc(N3CCCCC3)nn2)c(C)c1CCC(=O)NCc1ccc(F)cc1	-0.372%
COc1ccc(Cn2c(=O)c3oc4ccccc4c3n(CC(=O)Nc3ccc(F)cc3F)c2=O)cc1	1.15%
O=C(CNC(=O)c1ccc(Cl)c(C(F)(F)F)c1)OC(C(=O)Nc1cc(C(F)(F)F)ccc1Cl)c1ccccc1 (centres undefined)	1.33%
N#CN1CCC(NC(=O)c2ccc(F)cc2)CC1	1.13%
COc1ccc(NC(=O)CSc2nc3ccccc3n2CC(=O)N2CCCCC2C)cc1 (centres undefined)	-0.312%
CCN(CC)CCNC(=O)Cn1ncc2c3ccccc3n(Cc3ccccc3C)c2c1=O	1.76%
CCOC(=O)c1c(S(=O)(=O)N2CCC(C(=O)NCc3ccccc3OC)CC2)c(C)n(C)c1C	-0.102%
COc1ccc(N2CCN(C3=NS(=O)(=O)C(c4cccc(Br)c4)=C3C)CC2)cc1	-0.301%
Cc1ccc(S(=O)(=O)N2CCc3cc(C(=O)Nc4ccc(Cl)cc4C)ccc32)cc1	0.483%
Cc1ccc(S(=O)(=O)NC(N)=NCCC[C@@H](NC(=O)CNC(=O)c2ccccc2)C(=O)Nc2cc(C(F)(F)F)ccc2Cl)cc1	-1.22%
O=C(NCCc1ccccc1)C(=O)NCC(c1ccco1)S(=O)(=O)c1ccccc1 (centres undefined)	-0.0493%
O=C(Nc1ccc(OC(F)(F)F)cc1)c1cc2c(=O)n3ccccc3nc2s1	0.583%
O=C(CC(NCc1cccnc1)C(=O)O)Nc1ccc(O)cc1 (centres undefined)	0.363%
CC(C)CNc1ncnc2c1nnn2C	-0.593%
O=S(=O)(c1ccc(Br)cc1)c1nnn2c1nc(N1CCOCC1)c1sccc12	-0.0076%
Cc1cccc(C(C)C)c1NC(=O)C(NS(=O)(=O)c1cccc2nsnc12)c1ccccc1 (centres undefined)	-0.333%
Cc1ccccc1CNC(=O)C1CCCN(S(=O)(=O)N(C)c2ccc(F)cc2)C1 (centres undefined)	-0.334%
CCCNC(=O)C(CC)n1nc(CC)n2c(cc3oc(C)cc32)c1=O (centres undefined)	0.892%
Cc1ccc(C(=O)NC2CCN(C#N)CC2)cc1	0.438%
O=C1C(F)N([S+](=O)([O-])c2ccc3c(c2)OCCO3)CCN1[S+](=O)([O-])c1c(F)cccc1F (centres undefined)	0.239%
